# Experimental data published in PubChem BioAssay (EPA / NIEHS).
# Results filed as inconclusive are left out. The source made the active and inactive calls. Rule for the calls: active = hit-call score of the fitted dose curve at least 0.9, where 1 is the maximum; inconclusive = response in the unintended direction; inactive = score below 0.9.
# What was measured:
# [1] = tested on: guinea pig Leukotriene B4 Receptor (LTB4), gene 100379538; test: NVS_GPCR_gLTB4: NovaScreen (NVS) G Protein-Coupled Receptor Assay for guinea pig Leukotriene B4 Receptor (LTB4) (AID 2283247)
# Procedure, shortened: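 Radioligand displacement on guinea pig spleen membranes, filter-based scintillation counting 2 h after dosing. Primary duplicate single point at 25 uM; hits over threshold (e.g. 30% inhibition) run in concentration-response up to 50 uM, DMSO baseline.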
# [2] = target: guinea pig Leukotriene D4 Receptor (LTD4), CYSLTR1 (gene 100135514) (UniProt Q2NNR5); test: NVS_GPCR_gLTD4: NovaScreen (NVS) G Protein-Coupled Receptor Assay for guinea pig Leukotriene D4 Receptor (LTD4) (AID 2283248)
# Procedure, shortened: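 Radioligand displacement on guinea pig lung membranes, 1 h incubation, filtration and scintillation counting; DMSO as negative control. Duplicate 25 uM primary screen, then singleton concentration-response up to 50 uM.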
# [3] = target: guinea pig Opioid, Kappa 1 Receptor (OpiateK), OPRK1 (gene 100135587) (UniProt P41144); test: NVS_GPCR_gOpiateK: NovaScreen (NVS) G Protein-Coupled Receptor Assay for guinea pig Opioid, Kappa 1 Receptor (OpiateK) (AID 2283252);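 note: radioligand displacement from kappa opioid receptor in guinea pig cerebellar membranes; active means reduced radioligand binding relative to DMSO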
# Chain of guinea pig Opioid, Kappa 1 Receptor (OpiateK), OPRK1 (gene 100135587) (P41144 whole entry, looked up): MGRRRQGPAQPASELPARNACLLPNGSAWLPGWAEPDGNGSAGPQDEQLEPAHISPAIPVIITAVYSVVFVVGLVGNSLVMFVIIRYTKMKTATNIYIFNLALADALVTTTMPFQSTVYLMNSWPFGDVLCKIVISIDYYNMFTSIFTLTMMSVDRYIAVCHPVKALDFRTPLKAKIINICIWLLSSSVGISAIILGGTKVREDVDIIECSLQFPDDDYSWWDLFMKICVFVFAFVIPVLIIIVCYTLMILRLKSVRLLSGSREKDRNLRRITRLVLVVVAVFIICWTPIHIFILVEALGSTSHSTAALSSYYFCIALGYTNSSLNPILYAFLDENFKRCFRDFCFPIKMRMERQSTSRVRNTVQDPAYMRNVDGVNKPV
# Procedure, shortened: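 Signal is scintillation counts of filter-trapped radioligand bound to guinea pig cerebellar membrane receptor, measured 2 hours post-dosing. Activity is loss of binding versus DMSO, first at 25 uM in duplicate, then as concentration series for actives.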
# [4] = target: human Serotonin, 5-Hydroxytryptamine Receptor 2A (5HT2A), HTR2A (gene 3356) (UniProt P28223); test: NVS_GPCR_h5HT2A: NovaScreen (NVS) G Protein-Coupled Receptor Assay for human Serotonin, 5-Hydroxytryptamine Receptor 2A (5HT2A) (AID 2283249)
# Chain of human Serotonin, 5-Hydroxytryptamine Receptor 2A (5HT2A), HTR2A (gene 3356) (P28223 whole entry, looked up): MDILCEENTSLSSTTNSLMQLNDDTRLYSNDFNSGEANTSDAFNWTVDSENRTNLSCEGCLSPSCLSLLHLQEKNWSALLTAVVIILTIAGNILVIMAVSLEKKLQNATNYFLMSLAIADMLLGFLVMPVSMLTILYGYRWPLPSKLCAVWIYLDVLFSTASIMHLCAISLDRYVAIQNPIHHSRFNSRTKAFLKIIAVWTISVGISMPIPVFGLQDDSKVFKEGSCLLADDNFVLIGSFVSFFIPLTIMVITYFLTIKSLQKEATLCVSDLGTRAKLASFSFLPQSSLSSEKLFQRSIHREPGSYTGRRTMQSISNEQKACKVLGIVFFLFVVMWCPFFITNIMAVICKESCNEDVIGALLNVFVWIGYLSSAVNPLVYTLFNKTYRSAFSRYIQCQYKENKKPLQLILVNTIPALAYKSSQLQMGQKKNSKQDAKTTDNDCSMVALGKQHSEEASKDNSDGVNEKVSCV
# Procedure, shortened: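 Human cortex membranes, cell-free radioligand binding; filter-based scintillation read 1.5 h after dosing. Duplicate screen at 25 uM first; displacement of specific binding (loss of signal) versus DMSO.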
# [5] = tested on: guinea pig Muscarinic, Peripheral (Mperiperal) Receptor, Non-selective Binding, gene 100379235; test: NVS_GPCR_gMPeripheral_NonSelective: NovaScreen (NVS) G Protein-Coupled Receptor Assay for guinea pig Muscarinic, Peripheral (Mperiperal) Receptor, Non-selective Binding (AID 2283250)
# Procedure, shortened: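 Guinea pig bladder membranes, radioligand binding read 1 h after dosing by filter scintillation counting; loss of signal vs DMSO. Primary duplicate screen at 25 uM, then concentration-response up to 50 uM.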
# [6] = target: human Serotonin, 5-Hydroxytryptamine Receptor 5A (5HT5A), HTR5A (gene 3361) (UniProt P47898); test: NVS_GPCR_h5HT5A: NovaScreen (NVS) G Protein-Coupled Receptor Assay for human Serotonin, 5-Hydroxytryptamine Receptor 5A (5HT5A) (AID 2283251)
# Chain of human Serotonin, 5-Hydroxytryptamine Receptor 5A (5HT5A), HTR5A (gene 3361) (P47898 whole entry, looked up): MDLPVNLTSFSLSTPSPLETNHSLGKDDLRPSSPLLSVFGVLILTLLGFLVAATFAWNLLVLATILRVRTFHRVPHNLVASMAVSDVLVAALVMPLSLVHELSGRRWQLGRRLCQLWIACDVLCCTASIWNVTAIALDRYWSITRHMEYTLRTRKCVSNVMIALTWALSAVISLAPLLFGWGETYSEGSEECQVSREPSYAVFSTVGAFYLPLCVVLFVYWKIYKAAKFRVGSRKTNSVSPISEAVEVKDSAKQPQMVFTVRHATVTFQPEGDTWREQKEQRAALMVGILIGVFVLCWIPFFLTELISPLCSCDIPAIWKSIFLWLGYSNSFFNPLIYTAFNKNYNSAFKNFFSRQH
# Procedure, shortened: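 Cell-free radioligand displacement binding on HEK293-derived membrane protein, 1 h incubation, filter-based scintillation counting. Primary screen in duplicate at 25 uM, actives followed in concentration series; loss of signal fitted versus DMSO.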
# [7] = target: human Serotonin, 5-Hydroxytryptamine Receptor 6 (5HT6), HTR6 (gene 3362) (UniProt P50406); test: NVS_GPCR_h5HT6: NovaScreen (NVS) G Protein-Coupled Receptor Assay for human Serotonin, 5-Hydroxytryptamine Receptor 6 (5HT6) (AID 2283253)
# Procedure, shortened: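 Radioligand binding to 5HT6 in HEK293-derived membranes, cell-free, 1 h after dosing; bound ligand measured by filter-based scintillation counting. Primary screen in duplicate at 25 uM; actives retested in concentration series.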
# [8] = target: human Adrenergic, Beta 3 Receptor (Adrb3), ADRB3 (gene 155) (UniProt P13945); test: NVS_GPCR_hAdrb3: NovaScreen (NVS) G Protein-Coupled Receptor Assay for human Adrenergic, Beta 3 Receptor (Adrb3) (AID 2283262)
# Chain of human Adrenergic, Beta 3 Receptor (Adrb3), ADRB3 (gene 155) (P13945 whole entry, looked up): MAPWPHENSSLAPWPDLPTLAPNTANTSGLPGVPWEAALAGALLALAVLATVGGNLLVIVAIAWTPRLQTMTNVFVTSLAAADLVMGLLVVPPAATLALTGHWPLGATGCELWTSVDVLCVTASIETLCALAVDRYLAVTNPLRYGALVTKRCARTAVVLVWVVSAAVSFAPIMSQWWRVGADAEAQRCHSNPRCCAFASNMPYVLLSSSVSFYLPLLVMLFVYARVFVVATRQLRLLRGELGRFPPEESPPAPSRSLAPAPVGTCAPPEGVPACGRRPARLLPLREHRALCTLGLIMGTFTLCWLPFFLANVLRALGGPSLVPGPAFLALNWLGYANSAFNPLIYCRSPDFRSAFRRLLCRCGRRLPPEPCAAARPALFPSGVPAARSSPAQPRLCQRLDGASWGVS
# Procedure, shortened: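 Membranes from SK-N-MC cells pretreated with isoproterenol and 8-bromo-cAMP were used in a radioligand competitive displacement binding assay. Binding was read by filter-based scintillation counting 1 hour after dosing. Primary screening was in duplicate at 25 uM, with concentration series in follow-up.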
# [9] = target: human Dopamine Receptor D4.4 (DRD4.4), DRD4 (gene 1815) (UniProt P21917); test: NVS_GPCR_hDRD4.4: NovaScreen (NVS) G Protein-Coupled Receptor Assay for human Dopamine Receptor D4.4 (DRD4.4) (AID 2283264)
# Procedure, shortened: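 Radioligand displacement on human DRD4.4 from CHO-derived membranes, 1 hour incubation, bound counts read by filtration and scintillation. Primary screen in duplicate at 25 uM; actives followed up in concentration series.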
# [10] = target: human Dopamine Receptor D2 (DRD2), DRD2 (gene 1813) (UniProt P14416); test: NVS_GPCR_hDRD2s: NovaScreen (NVS) G Protein-Coupled Receptor Assay for human Dopamine Receptor D2 (DRD2) (AID 2283266)
# Chain of human Dopamine Receptor D2 (DRD2), DRD2 (gene 1813) (P14416 whole entry, looked up): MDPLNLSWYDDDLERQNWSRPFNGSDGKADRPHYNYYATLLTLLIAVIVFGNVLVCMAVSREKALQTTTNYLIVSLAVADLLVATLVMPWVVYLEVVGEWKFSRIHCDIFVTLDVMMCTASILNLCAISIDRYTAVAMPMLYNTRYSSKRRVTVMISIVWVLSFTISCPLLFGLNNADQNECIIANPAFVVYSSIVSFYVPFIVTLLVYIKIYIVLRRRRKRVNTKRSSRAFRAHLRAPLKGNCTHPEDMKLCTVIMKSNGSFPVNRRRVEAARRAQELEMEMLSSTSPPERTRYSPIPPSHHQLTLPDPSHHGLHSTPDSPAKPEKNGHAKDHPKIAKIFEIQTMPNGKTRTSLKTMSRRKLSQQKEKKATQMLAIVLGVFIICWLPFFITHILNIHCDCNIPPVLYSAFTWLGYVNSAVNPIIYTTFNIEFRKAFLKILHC
# Procedure, shortened: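 Radioligand displacement used human DRD2 membranes extracted from CHO cells and was read by filter-based scintillation counting after 1.5 hours. Primary screening was in duplicate at 25 uM. Loss of signal versus DMSO was fitted, with concentration series in follow-up.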
# [11] = target: human Adrenergic, Alpha 2A Receptor (Adra2A), ADRA2A (gene 150) (UniProt P08913); test: NVS_GPCR_hAdra2A: NovaScreen (NVS) G Protein-Coupled Receptor Assay for human Adrenergic, Alpha 2A Receptor (Adra2A) (AID 2283257)
# Chain of human Adrenergic, Alpha 2A Receptor (Adra2A), ADRA2A (gene 150) (P08913 whole entry, looked up): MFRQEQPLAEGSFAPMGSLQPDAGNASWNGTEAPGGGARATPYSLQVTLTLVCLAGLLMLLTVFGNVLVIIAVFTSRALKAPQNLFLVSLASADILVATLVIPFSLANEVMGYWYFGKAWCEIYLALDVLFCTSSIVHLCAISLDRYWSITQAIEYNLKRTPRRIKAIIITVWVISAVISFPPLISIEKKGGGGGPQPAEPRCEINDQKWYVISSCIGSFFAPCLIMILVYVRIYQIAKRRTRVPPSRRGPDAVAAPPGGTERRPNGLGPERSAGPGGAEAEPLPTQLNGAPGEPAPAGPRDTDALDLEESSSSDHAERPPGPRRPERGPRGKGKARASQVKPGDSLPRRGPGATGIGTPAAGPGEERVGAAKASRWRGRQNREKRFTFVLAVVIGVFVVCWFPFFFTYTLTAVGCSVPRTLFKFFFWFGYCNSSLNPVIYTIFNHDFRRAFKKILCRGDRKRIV
# Procedure, shortened: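 Radioligand filter-binding was run on HT29-derived membranes, cell-free, read by scintillation counting 1 h after dosing. Primary screening was in duplicate at 25 uM, with concentration series in follow-up. Loss of signal versus DMSO indicates displacement.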
# [12] = target: human Adrenergic, Beta 1 Receptor (Adrb1), ADRB1 (gene 153) (UniProt P08588); test: NVS_GPCR_hAdrb1: NovaScreen (NVS) G Protein-Coupled Receptor Assay for human Adrenergic, Beta 1 Receptor (Adrb1) (AID 2283258)
# Chain of human Adrenergic, Beta 1 Receptor (Adrb1), ADRB1 (gene 153) (P08588 whole entry, looked up): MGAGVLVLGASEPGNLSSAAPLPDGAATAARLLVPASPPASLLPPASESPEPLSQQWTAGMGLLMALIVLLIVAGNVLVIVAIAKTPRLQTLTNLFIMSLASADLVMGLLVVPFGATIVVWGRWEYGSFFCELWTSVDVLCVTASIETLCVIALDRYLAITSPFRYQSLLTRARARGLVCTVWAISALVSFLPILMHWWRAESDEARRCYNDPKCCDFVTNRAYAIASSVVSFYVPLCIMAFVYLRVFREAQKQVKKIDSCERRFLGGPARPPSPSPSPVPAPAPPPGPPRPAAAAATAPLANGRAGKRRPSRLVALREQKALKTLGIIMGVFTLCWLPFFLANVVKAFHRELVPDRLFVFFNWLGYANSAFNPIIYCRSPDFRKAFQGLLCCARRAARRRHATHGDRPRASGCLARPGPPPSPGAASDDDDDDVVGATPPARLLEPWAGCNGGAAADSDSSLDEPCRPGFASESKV
# Procedure, shortened: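 Cell-free radioligand displacement on receptor from human neuroepithelioma cells; 2 h after dosing, filter-based scintillation counting. Primary screen in duplicate at 25 uM, actives retested in concentration series; loss of signal vs DMSO baseline.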
# [13] = target: human Adenosine A1 Receptor (AdoRA1), ADORA1 (gene 134) (UniProt P30542); test: NVS_GPCR_hAdoRA1: NovaScreen (NVS) G Protein-Coupled Receptor Assay for human Adenosine A1 Receptor (AdoRA1) (AID 2283254)
# Chain of human Adenosine A1 Receptor (AdoRA1), ADORA1 (gene 134) (P30542 whole entry, looked up): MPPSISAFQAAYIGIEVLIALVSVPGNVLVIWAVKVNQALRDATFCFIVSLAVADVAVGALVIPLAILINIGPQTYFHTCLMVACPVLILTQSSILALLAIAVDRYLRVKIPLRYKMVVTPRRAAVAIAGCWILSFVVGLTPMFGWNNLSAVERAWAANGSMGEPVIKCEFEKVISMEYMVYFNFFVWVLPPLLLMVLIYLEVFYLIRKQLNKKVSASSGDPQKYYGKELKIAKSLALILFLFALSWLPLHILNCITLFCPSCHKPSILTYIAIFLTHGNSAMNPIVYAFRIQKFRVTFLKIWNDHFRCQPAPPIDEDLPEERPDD
# Procedure, shortened: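 Radioligand competition binding on human cortical membranes, 1 h after compound addition; bound radioactivity read by filtration and scintillation counting. Loss of signal versus DMSO baseline scored as displacement; primary screen duplicate at 25 uM, actives retested in concentration series.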
# [14] = target: human Adenosine A2a Receptor (AdoRA2a), ADORA2A (gene 135) (UniProt P29274); test: NVS_GPCR_hAdoRA2a: NovaScreen (NVS) G Protein-Coupled Receptor Assay for human Adenosine A2a Receptor (AdoRA2a) (AID 2283256)
# Chain of human Adenosine A2a Receptor (AdoRA2a), ADORA2A (gene 135) (P29274 whole entry, looked up): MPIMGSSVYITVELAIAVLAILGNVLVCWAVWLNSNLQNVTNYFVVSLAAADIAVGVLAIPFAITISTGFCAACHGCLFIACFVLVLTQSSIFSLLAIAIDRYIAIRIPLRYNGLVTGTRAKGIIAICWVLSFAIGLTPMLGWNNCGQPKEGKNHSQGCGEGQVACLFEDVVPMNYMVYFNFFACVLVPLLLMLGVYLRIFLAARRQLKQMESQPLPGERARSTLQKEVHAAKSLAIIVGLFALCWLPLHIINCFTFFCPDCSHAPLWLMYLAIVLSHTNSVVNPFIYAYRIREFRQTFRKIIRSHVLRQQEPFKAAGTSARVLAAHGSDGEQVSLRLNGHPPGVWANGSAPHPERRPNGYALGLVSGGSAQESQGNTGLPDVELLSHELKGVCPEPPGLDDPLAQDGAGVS
# Procedure, shortened: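 Cell-free radioligand binding on membranes from HEK293 expressing the receptor; competitive displacement read 1.5 h after dosing by filter-based scintillation counting. Primary screen in duplicate at 25 uM; actives followed in concentration series, with DMSO as baseline.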
# [15] = target: human Adrenergic, Alpha 2c Receptor (Adra2C), ADRA2C (gene 152) (UniProt P18825); test: NVS_GPCR_hAdra2C: NovaScreen (NVS) G Protein-Coupled Receptor Assay for human Adrenergic, Alpha 2c Receptor (Adra2C) (AID 2283259)
# Chain of human Adrenergic, Alpha 2c Receptor (Adra2C), ADRA2C (gene 152) (P18825 whole entry, looked up): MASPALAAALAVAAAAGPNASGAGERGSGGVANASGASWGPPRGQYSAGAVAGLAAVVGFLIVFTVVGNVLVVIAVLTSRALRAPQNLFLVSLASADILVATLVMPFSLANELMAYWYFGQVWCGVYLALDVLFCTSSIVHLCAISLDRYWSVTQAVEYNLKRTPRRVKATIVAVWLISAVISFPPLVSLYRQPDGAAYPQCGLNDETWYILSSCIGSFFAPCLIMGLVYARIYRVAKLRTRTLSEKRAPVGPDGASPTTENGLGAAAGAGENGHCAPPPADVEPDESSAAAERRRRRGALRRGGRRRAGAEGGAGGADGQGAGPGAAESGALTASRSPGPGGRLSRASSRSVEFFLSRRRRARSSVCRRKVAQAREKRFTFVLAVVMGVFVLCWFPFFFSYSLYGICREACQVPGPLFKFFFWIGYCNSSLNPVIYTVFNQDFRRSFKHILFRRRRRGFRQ
# Procedure, shortened: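 Radioligand binding on Sf9-expressed receptor membranes, 1 h after chemical dosing, filter-based scintillation read-out. Loss of binding fitted positively versus DMSO; primary duplicate screen at 25 uM, actives retested in concentration series.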
# [16] = target: Beta-2 adrenergic receptor (Homo sapiens) (UniProt P07550); test: NVS_GPCR_hAdrb2: NovaScreen (NVS) G Protein-Coupled Receptor Assay for human Adrenergic, Beta 2 Receptor (Adrb2) (AID 2283261)
# Chain of Beta-2 adrenergic receptor (Homo sapiens) (P07550 whole entry, looked up): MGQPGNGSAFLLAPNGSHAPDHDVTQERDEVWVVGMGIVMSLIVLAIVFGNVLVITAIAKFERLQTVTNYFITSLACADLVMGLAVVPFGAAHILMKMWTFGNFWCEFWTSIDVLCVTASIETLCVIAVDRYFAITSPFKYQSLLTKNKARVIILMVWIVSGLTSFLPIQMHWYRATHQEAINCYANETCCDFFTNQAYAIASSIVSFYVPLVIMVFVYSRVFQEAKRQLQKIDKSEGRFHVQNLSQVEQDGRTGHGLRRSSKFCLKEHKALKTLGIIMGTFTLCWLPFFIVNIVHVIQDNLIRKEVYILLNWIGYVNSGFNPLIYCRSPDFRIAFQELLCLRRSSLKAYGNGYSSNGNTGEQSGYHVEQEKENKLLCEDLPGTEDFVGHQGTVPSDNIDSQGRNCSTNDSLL
# Procedure, shortened: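 Filter-based radioligand binding using receptor prepared from CHO cells, 1 h incubation, scintillation counting. Primary screen in duplicate at 25 uM, actives retested in concentration series; loss of binding relative to DMSO.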
# [17] = target: human Histamine 1 Receptor (H1), HRH1 (gene 3269) (UniProt P35367); test: NVS_GPCR_hH1: NovaScreen (NVS) G Protein-Coupled Receptor Assay for human Histamine 1 Receptor (H1) (AID 2283268)
# Procedure, shortened: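 Cell-free radioligand displacement at human H1 receptor, 1 h, filter scintillation counting; primary screen 25 uM in duplicate, hits in concentration series; loss of binding fitted vs DMSO.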
# [18] = target: Type-1 angiotensin II receptor (Homo sapiens) (UniProt P30556); test: NVS_GPCR_hAT1: NovaScreen (NVS) G Protein-Coupled Receptor Assay for human Angiotensin II receptor type 1 (AT1) (AID 2283263)
# Procedure, shortened: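 Membranes from KAN-TS cells; radioligand competitive displacement, 3 h, filtration and scintillation counting. Single-point duplicate screen at 25 uM, then concentration-response up to 50 uM for hits; loss of signal fitted versus DMSO.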
# [19] = target: human Endothelin Receptor Type B (ETB), EDNRB (gene 1910) (UniProt P24530); test: NVS_GPCR_hETB: NovaScreen (NVS) G Protein-Coupled Receptor Assay for human Endothelin Receptor Type B (ETB) (AID 2283267)
# Procedure, shortened: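 Human astrocytoma cell membranes; radioligand competitive binding read by filter scintillation counting 4 hours after dosing. Single-concentration duplicate screen at 25 uM, then singleton concentration-response up to 50 uM; loss of signal versus DMSO.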
compound,measurement,setting,value
CC[C@H](C)[C@@H](C(=O)O)n1sc2ccccc2c1=O,outcome,[1],inactive
same,outcome,[2],inactive
same,AC50,[3],12.7 µM (active)
CC(C)(C)c1cc(C(C)(C)C)c(O)c(C(C)(C)C)c1,outcome,[4],inactive
CC(=O)NC1(c2cccc(F)c2)CCN(CC[C@@]2(c3ccc(Cl)c(Cl)c3)CN(c3ccccc3)C(=O)CO2)CC1,AC50,[4],1.9 µM (active)
same,AC50,[5],20.8 µM (active)
same,AC50,[6],28.3 µM (active)
same,AC50,[3],20.8 µM (active)
same,AC50,[7],5.94 µM (active)
same,AC50,[8],34.2 µM (active)
same,AC50,[9],13.2 µM (active)
same,AC50,[10],11 µM (active)
O=c1c(-c2ccc(O)cc2)coc2cc(O)ccc12,outcome,[4],inactive
CCCCCCC(=O)O,outcome,[11],inactive
CCCCCCCCCCCCCCCS(=O)(=O)Oc1ccccc1,outcome,[12],inactive
NC(=O)N1C(=O)C(C(=O)c2cc(Cl)cs2)c2cc(F)c(Cl)cc21 (configuration not stated),AC50,[1],0.585 µM (active)
same,AC50,[6],41.3 µM (active)
same,AC50,[13],8.46 µM (active)
same,AC50,[14],19.7 µM (active)
same,outcome,[12],inactive
same,AC50,[15],25 µM (active)
CCN(CC)CCNc1ccc(CNC=O)c2sc3ccc(OC)cc3c(=O)c12,AC50,[5],5.83 µM (active)
same,AC50,[6],4.96 µM (active)
same,AC50,[3],25 µM (active)
same,AC50,[13],3.34 µM (active)
same,AC50,[14],5.28 µM (active)
same,outcome,[11],inactive
same,AC50,[15],14.6 µM (active)
same,AC50,[16],28.3 µM (active)
same,AC50,[10],18.8 µM (active)
same,AC50,[17],7.5 µM (active)
O=C(O)Cc1cc(I)c(Oc2cc(I)c(O)c(I)c2)c(I)c1,outcome,[6],inactive
same,outcome,[13],inactive
same,outcome,[18],inactive
CCCOc1sc(C(=O)N2CCC(c3cc(CN)ccc3F)CC2)c(C)c1Br,AC50,[4],14.3 µM (active)
same,AC50,[5],23.2 µM (active)
same,AC50,[6],15.1 µM (active)
same,outcome,[3],inactive
same,AC50,[7],8.41 µM (active)
same,AC50,[13],17.2 µM (active)
same,AC50,[11],4.12 µM (active)
same,AC50,[12],15.2 µM (active)
same,AC50,[15],8.34 µM (active)
same,AC50,[16],7.53 µM (active)
same,AC50,[8],33.5 µM (active)
same,AC50,[9],16.9 µM (active)
same,AC50,[10],9.42 µM (active)
same,AC50,[17],18.2 µM (active)
Oc1cc2ccccc2c2ccccc12,outcome,[14],inactive
NC(=O)N(O)[C@@H]1C=C[C@H](Oc2cccc(Oc3ccc(F)cc3)c2)C1,AC50,[6],14 µM (active)
same,AC50,[11],6.62 µM (active)
same,outcome,[12],inactive
same,outcome,[16],inactive
same,outcome,[8],inactive
same,outcome,[10],inactive
CC(=O)CC(C)(C)O,outcome,[8],inactive
same,outcome,[19],inactive
